Test results reported in PubChem BioAssay AID1159580 (chemical genetic matrix, 2015).
Where “and” joins values, the source holds several entries; their conditions need not be identical. Equal entries are not always repeated. The whole screen tested about 5,500 compounds, of which about 2,000 (36%) were called active. Not shown: some 18% with an inconclusive outcome. No stated cut-off is given here; in the data, active means normalized growth mostly below about 0.91 (no sharp cut-off); inconclusive means no clear call, values can overlap the other calls; inactive means mostly above about 0.92. This is one part of the list.

Experiment: chemical genetic growth profiling, strain panel (AID 1159580);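 further: tested at 20 µM; growth read once vehicle control cultures reached saturation at 30 °C; 1 = growth at the plate median or of vehicle wells; lower values mean less growth of the strain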
Details: S. cerevisiae deletion strains, growth OD

Measured: normalized growth

C[C@@H]1CC(Cl)CC[C@H]1C(=O)OC(C)(C)C (some centres not stated)
inactive: locus YAL013W, strain DEP1, hits give low values 0.987 | locus YAL021C, strain ccr4, hits give low values 1.02 | locus YAL026C, strain drs2, hits give low values 0.973 | locus YAL030W, strain snc1, hits give low values 0.982 | locus YBL061C, strain skt5, hits give low values 0.983 | locus YBR009C, strain hhf1, hits give low values 0.948 | locus YBR021W, strain FUR4, hits give low values 0.976 | locus YBR023C, strain chs3, hits give low values 0.98 | locus YBR171W, strain sec66, hits give low values 0.979 | locus YBR229C, strain ROT2, hits give low values 0.992 | locus YBR231C, strain swc5, hits give low values 0.986 | locus YBR279W, strain paf1, hits give low values 0.993 | locus YCL011C, strain gbp2, hits give low values 0.979 | locus YCL016C, strain dcc1, hits give low values 0.98 | locus YCL029C, strain bik1, hits give low values 0.98 | locus YCL061C, strain MRC1, hits give low values 0.983 | locus YCL069W, strain vba3, hits give low values 0.985 | locus YCR088W, strain abp1, hits give low values 0.987 | locus YDL005C, strain med2, hits give low values 0.991 | locus YDL035C, strain GPR1, hits give low values 0.995 | locus YDL040C, strain nat1, hits give low values 0.982 | locus YDL074C, strain BRE1, hits give low values 0.948 | locus YDL101C, strain DUN1, hits give low values 0.985 | locus YDL134C, strain PPH21, hits give low values 0.997 | locus YDL185W, strain tfp1, hits give low values 0.952 | locus YDL192W, strain arf1, hits give low values 0.983 | locus YDR001C, strain nth1, hits give low values 0.976 | locus YDR069C, strain doa4, hits give low values 0.97 | locus YDR101C, strain arx1, hits give low values 0.969 | locus YDR137W, strain rgp1, hits give low values 0.93 | locus YDR150W, strain NUM1, hits give low values 0.984 | locus YDR159W, strain sac3, hits give low values 0.915 | locus YDR162C, strain NBP2, hits give low values 0.992 | locus YDR195W, strain ref2 0.961 | locus YDR297W, strain sur2, hits give low values 0.981 | locus YDR318W, strain mcm21, hits give low values 0.988 | locus YDR334W, strain swr1, hits give low values 0.978 | locus YDR335W, strain msn5, hits give low values 0.981 | locus YDR388W, hits give low values 0.994 | locus YDR392W, strain spt3, hits give low values 0.774 | locus YDR502C, strain sam2, hits give low values 0.992 | locus YEL003W, strain gim4, hits give low values 0.976 | locus YEL037C, strain rad23, hits give low values 0.983 | locus YEL061C, strain CIN8 (second series), hits give low values 0.984 | locus YEL061C, strain CIN8, hits give low values 0.989 | locus YER015W, strain faa2, hits give low values 0.986 | locus YER016W, strain bim1, hits give low values 0.975 | locus YER110C, hits give low values 0.986 | locus YER111C, strain swi4, hits give low values 0.964 | locus YER155C, strain BEM2 (second series), hits give low values 0.956 | locus YER155C, strain BEM2, hits give low values 0.997 | locus YER167W, strain BCK2, hits give low values 0.993 | locus YFR010W, strain ubp6, hits give low values 0.98 | locus YGL078C, strain dbp3, hits give low values 0.983 | locus YGL086W, strain mad1, hits give low values 1 | locus YGL167C, strain pmr1, hits give low values 0.973 | locus YGL173C, strain kem1, hits give low values 0.968 | locus YGL227W, strain vid30, hits give low values 0.988 | locus YGL240W, strain doc1, hits give low values 0.978 | locus YGL248W, strain PDE1, hits give low values 0.995 | locus YGL253W, strain hxk2, hits give low values 0.969 | locus YGR078C, strain PAC10, hits give low values 0.971 | locus YGR135W, strain pre9, hits give low values 0.988 | locus YGR229C, strain SMI1, hits give low values 0.909 | locus YGR252W, strain gcn5, hits give low values 1.19 | locus YHR013C, strain ard1, hits give low values 0.95 | locus YHR027C, strain rpn1, hits give low values 0.981 | locus YHR030C, strain SLT2, hits give low values 0.982 and 1.01 | locus YHR079C, strain IRE1 (second series), hits give low values 0.985 | locus YHR079C, strain IRE1, hits give low values 1.01 | locus YHR094C, strain hxt1, hits give low values 0.972 | locus YHR129C, strain ARP1, hits give low values 0.985 | locus YHR142W, strain chs7, hits give low values 1.01 | locus YHR200W, strain rpn10, hits give low values 0.997 | locus YIL066C, strain RNR3, hits give low values 0.995 | locus YIL073C, strain SPO22, hits give low values 0.96 | locus YIL125W, strain kgd1, hits give low values 0.987 | locus YIR030C, strain dcg1, hits give low values 0.993 | locus YJL092W, strain hpr5, hits give low values 0.984 | locus YJL095W, strain BCK1 (second series), hits give low values 0.984 | locus YJL095W, strain BCK1, hits give low values 1 and 1.01 | locus YJL115W, strain asf1, hits give low values 0.993 | locus YJL129C, strain trk1, hits give low values 0.975 | locus YJL134W, strain LCB3, hits give low values 0.99 | locus YJL154C, strain vps35, hits give low values 0.98 | locus YJL164C, strain tpk1, hits give low values 1 | locus YJL166W, strain qcr8, hits give low values 0.986 | locus YJL168C, strain set2, hits give low values 0.979 | locus YJL187C, strain SWE1 (second series), hits give low values 0.975 | locus YJL187C, strain SWE1, hits give low values 0.986 | locus YJR043C, strain POL32, hits give low values 0.977 | locus YJR066W, strain TOR1, hits give low values 0.939
